According to PubChem BioAssay (Tox21):
Activity calls are given as the source filed them. Where a call stands in place of a potency, no number is given. Calls follow the shape of the dose curve; as a rule, active = well fitted inhibition curve with a large enough effect in the repeat runs (not every such curve was filed as active); inconclusive = weak or mixed curves; inactive = flat fitted curve, though single readings scatter.

Target: Thyrotropin-releasing hormone receptor (Homo sapiens) (UniProt P34981)
Assay: qHTS assay to identify small molecule antagonists of the thyrotropin-releasing hormone receptor (TRHR) signaling pathway (AID 1346877)
Conditions: TRHR-HEK293, TRH-induced calcium fluorescence, antagonist mode; series mostly up to 51.3 µM
Excerpt: National Center for Advancing Translational Sciences [NCATS]
NIH Chemical Genomics Center [NCGC]
U.S. Environmental Protection Agency [EPA]
National Institutes of Environmental Health Sciences [NIEHS]
National Toxicology Program [NTP]
U.S. Food and Drug Administration [FDA]
Thyrotropin-releasing hormone (TRH) receptor (TRHR) is a G-protein-coupled receptor which binds the tripeptide thyrotropin releasing hormone. TRHR is found in the brain and, when bound by TRH, acts (through phospholipase C) to increase intracellular inositol trisphosphate. It plays a crucial role in the anterior pituitary where it controls the synthesis and secretion of thyroid stimulating hormone and prolactin. The TRHR-Hek293 assay is a cell-based assay, and it has the potential to screen G protein-coupled receptors. A compound/drug can either activate (agonist) or suppress (antagonist) GPCRs that can be monitored by levels of intracellular calcium. In this assay, the Tox21 10K compound library was screened to identify potential TRHR antagonists.
Tox21 Assay Protocol Summary:
The TRHR-Hek293 cells were dispensed at 1500cells/4uL/well in 1536-well black-clear bottom plates using a Multidrop dispenser. After the assay plates were incubated at a 37 C/5% CO2 incubator for 18 hours, 4 uL of Dye-Loading Solution was added to each well. The plates were incubated at 37 C for 2 hours. For agonist mode, 23 nL of compounds dissolved in DMSO, positive controls or DMSO only was transferred to the assay plate by a pin tool. The fluorescence intensity in the plates was measured using FDSS 7000EX kinetic plate reader for 3 min at 1 sec intervals. For antagonist mode, 23 nL of compounds dissolved in DMSO, positive controls or DMSO only was transferred to the assay plate by a pin tool. After 5 min incubation at room temperature, 1 uL of TRH was added on the top of the cell/compound mixtures to achieve a final agonist concentration of 1 nM. The fluorescence intensity in the plates was measured using FDSS 7000EX kinetic plate reader for 3 min at 1 sec intervals. Each test compound was measured at 15 concentrations and in triplicates.

Sequence of Thyrotropin-releasing hormone receptor (Homo sapiens) (P34981 whole entry, looked up): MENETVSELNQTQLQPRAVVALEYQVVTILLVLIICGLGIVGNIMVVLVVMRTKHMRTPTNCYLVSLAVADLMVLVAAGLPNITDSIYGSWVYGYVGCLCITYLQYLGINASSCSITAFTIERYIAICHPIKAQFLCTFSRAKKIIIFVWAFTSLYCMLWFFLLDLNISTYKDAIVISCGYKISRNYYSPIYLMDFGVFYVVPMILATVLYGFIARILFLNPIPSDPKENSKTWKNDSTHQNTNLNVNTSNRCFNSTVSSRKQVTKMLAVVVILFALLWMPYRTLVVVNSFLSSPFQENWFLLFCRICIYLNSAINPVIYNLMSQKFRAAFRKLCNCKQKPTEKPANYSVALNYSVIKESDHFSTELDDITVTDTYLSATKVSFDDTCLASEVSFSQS

| Compound | Potency |
| --- | --- |
| c1ccc(-c2cccc(-c3ccccc3)c2)cc1 | inactive |
| CCC(CC)Nc1c([N+](=O)[O-])cc(C)c(C)c1[N+](=O)[O-] | inactive |
| CCC(C)(c1ccc(O)cc1)c1ccc(O)cc1 | inactive |
| CCCCC(CC)COC(=O)c1ccc(C(=O)OCC(CC)CCCC)c(C(=O)OCC(CC)CCCC)c1 (stereo not given) | inactive |
| CCN(CC)N=O | inactive |
| S=C1NCCN1 | inactive |
| CC(C)C(=O)OCC(C)(C)C(OC(=O)C(C)C)C(C)C (stereo not given) | inactive |
| N[C@@H](Cc1ccc(N(CCCl)CCCl)cc1)C(=O)O | inactive |
| COP(=O)(OC)OC | inactive |
| O=Cc1ccco1 | inactive |
| CC(C)(OOC(C)(C)c1ccccc1)c1ccccc1 | inactive |
| Nc1c(Cl)cc([N+](=O)[O-])cc1Cl | inactive |
| CCCCNC(=O)n1c(NC(=O)OC)nc2ccccc21 | inactive |
| CCCCCCCCOC(=O)c1ccccc1C(=O)OCCCCCCCC | inactive |
| O=P(Oc1ccccc1)(Oc1ccccc1)Oc1ccccc1 | inactive |
| Oc1cc(Cl)c(Cl)cc1Cl | inactive |
| c1ccc(N=Nc2ccccc2)cc1 | inactive |
| Nc1ccncc1 | inactive |
| O=S(=O)(Oc1ccc(Cl)cc1)c1ccc(Cl)cc1 | inactive |
| ClC1C(Cl)C(Cl)C(Cl)C(Cl)C1Cl (stereo not given) | inactive |

| Compound | Potency |
| --- | --- |
| Nc1cccnc1 | inactive |
| CC(C)(C)c1ccccc1O | inactive |
| O=P(O)(O)CCCl | inactive |
| NC(=S)Nc1ccccc1 | inactive |
| CCOc1cc(C=O)ccc1O | inactive |
| O=C(O)C(F)(F)C(F)(F)C(F)(F)C(F)(F)C(F)(F)C(F)(F)C(F)(F)F | inactive |
| COP(=S)(OC)Oc1cc(Cl)c(Cl)cc1Cl | inactive |
| C=CCc1ccc(OC)cc1 | inactive |
| Clc1nc(Cl)nc(Cl)n1 | inactive |
| c1ccc(NNc2ccccc2)cc1 | inactive |
| Oc1ccc(-c2ccccc2)cc1 | inactive |
| COC(=O)c1sccc1S(=O)(=O)NC(=O)Nc1nc(C)nc(OC)n1 | inactive |
| OCC(O)CO | inactive |
| Cc1ccccc1[N+](=O)[O-] | inactive |
| CCCCCCCCCCCOC(=O)c1ccccc1C(=O)OCCCCCCCCCCC | inactive |
| Brc1ccc(Oc2cc(Br)c(Br)cc2Br)c(Br)c1 | inactive |
| CC1(C)C(C=C(Cl)Cl)C1C(=O)OC(C#N)c1cccc(Oc2ccccc2)c1 (stereo not given) | inactive |
| Nc1ccc(Cl)c(Cl)c1 | inactive |
| Cc1cc(Cl)ccc1OCCCC(=O)O | inactive |
| Oc1c(Cl)c(Cl)c(Cl)c(Cl)c1Cl | inactive |
